LMNA splice mod = LMNA splicing modulation; HeLa LMNA splicing GFP/RFP minigene ratio, 48 h; Potency, µM (series often up to 46.1 µM), for the others: top-dose ratio change, negative = inhibition, actives largely listed as inhibitors; 200,000 tested, 0.01% active; AID 1487; active means well fitted inhibition curve with a large enough effect in the signal ratio, with a control signal flat, not every such curve was filed as active; inconclusive means small, poorly fitted or top-dose-only effect, or effect the other way, or a change in a side signal; the % refers to the signal ratio; further: potency means the concentration at half of the fitted maximal effect
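Read-out is the ratio of GFP to DsRed2 object intensity, acquired by 488 nm laser-scanning cytometry on HeLa lamin A-EGFP minigene reporter cells. Compound incubation 48 hrs at 37 °C in Opti-MEM with 2% FBS; DMSO 0.5% final.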
KinaseGlo FLuc = Kinase-Glo luciferase inhibition (counter-screen). Q27757. Kinase-Glo luciferase, ATP luminescence, 8 min. Potency, µM (doses to about 38.3 µM), without a hit: top-dose activity change, negative = inhibition, hits mostly inhibitors. 200,000 tested, 0.28% active. AID 1379; active means well fitted inhibition curve with a large enough effect; inconclusive means small, poorly fitted or top-dose-only effect; further: potency means the concentration at half of the fitted maximal effect; nearly all actives have a fitted effect of over 60% in size
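Substrate mix (final 50 mM imidazole pH 7.2, 50 mM KCl, 7 mM MgCl2, 10 uM ATP, 0.01% Tween 20, 0.05% BSA) plus pin-tool compound, then Kinase-Glo detection mix; 8 min ambient, luminescence read.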
HPGD inh = inhibitors of human 15-hydroxyprostaglandin dehydrogenase (HPGD). P15428. purified HPGD, NADH fluorescence kinetic, PGE2 substrate. Potency, µM, inactives show at the top dose activity change, negative = inhibition, most hits filed as inhibitors. 150,000 tested, 4.3% active. AID 894; further: potency means the concentration at half of the fitted maximal effect
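NADH formation kinetics: reaction with 30 uM PGE2 and 1 mM NAD+ (final), 20 nM enzyme, Tris-HCl pH 8 with Tween 20, after 15 min compound preincubation at room temperature. Fluorescence change, last versus first of five reads.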
PNC assembly inh = inhibitors of perinucleolar compartment assembly | PC3M PTB-GFP, PNC prevalence imaging, 16 h; stronger effect = lower value | 140,000 tested, 3.1% active | activity change (PNC), negative = inhibition, % at 10 µM;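 active means readout at or below -70, meaning at least 70% loss of cells showing the perinucleolar compartment, a nuclear body marking cancer cells; inconclusive means readout between -30 and a set limit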;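 further: plate controls were DMSO wells for no effect and camptothecin positive control wells for full effect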
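Compounds are pinned in duplicate onto adhered PC3M cells stably expressing GFP-tagged PTB and incubated 16 h at 37 C. Cells are then fixed, nuclei stained with Hoechst, and PNC-positive cells counted.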
IMPase cell inh = cell-permeable inhibitors of inositol monophosphatase (IMPase); P97697; CHO-M1 cells, IP1 accumulation, HTRF TR-FRET ratio; inhibition (IP1 accumulation), % at 46.1 µM; 120,000 tested, under 10 active; AID 901; active means well fitted curve in the direction sought with a large enough effect in the signal ratio, not every such curve was filed as active; inconclusive means small, poorly fitted or top-dose-only effect, or a change in a side signal; inactive means no such curve, though single readings can be large or run the other way; the % refers to the signal ratio;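 further: cells stimulated with carbachol in lithium chloride buffer; plate controls were DMSO basal wells for no effect and reference inhibitor wells for full effect; higher means more IMPase inhibition seen as more IP1 and lower FRET ratio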
Target sequence (P97697 whole entry, looked up): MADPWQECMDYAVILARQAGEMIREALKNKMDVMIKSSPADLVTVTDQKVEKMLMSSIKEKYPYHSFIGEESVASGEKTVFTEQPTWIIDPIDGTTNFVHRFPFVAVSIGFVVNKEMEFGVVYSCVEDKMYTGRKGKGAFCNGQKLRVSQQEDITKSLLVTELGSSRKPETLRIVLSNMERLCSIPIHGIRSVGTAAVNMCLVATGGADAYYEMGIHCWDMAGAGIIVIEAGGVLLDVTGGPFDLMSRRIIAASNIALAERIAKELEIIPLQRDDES
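CHO-M1, 2000 cells/well, cultured 16–30 h; cpd up to 46 uM; carbachol (50 uM solution, stimulation buffer w/ 50 mM LiCl, pH 7.4), 30 min 37C; IP-One TR-FRET, 10 min RT; Ex 320/Em 665, 620; Hill-fit AC50.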
ALDH1A1 inh = blocks purified human ALDH1A1 activity; Purified ALDH1A1, NADH fluorescence, propionaldehyde substrate; 220,000 tested, 7.3% active; Potency, µM (top dose mostly 75.3 µM), without a hit: top-dose activity, negative = inhibition, hits mostly inhibitors;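 further: potency means the concentration at half of the fitted maximal effect; plate controls were no enzyme wells and a reference inhibitor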
Target sequence (P00352 whole entry, looked up): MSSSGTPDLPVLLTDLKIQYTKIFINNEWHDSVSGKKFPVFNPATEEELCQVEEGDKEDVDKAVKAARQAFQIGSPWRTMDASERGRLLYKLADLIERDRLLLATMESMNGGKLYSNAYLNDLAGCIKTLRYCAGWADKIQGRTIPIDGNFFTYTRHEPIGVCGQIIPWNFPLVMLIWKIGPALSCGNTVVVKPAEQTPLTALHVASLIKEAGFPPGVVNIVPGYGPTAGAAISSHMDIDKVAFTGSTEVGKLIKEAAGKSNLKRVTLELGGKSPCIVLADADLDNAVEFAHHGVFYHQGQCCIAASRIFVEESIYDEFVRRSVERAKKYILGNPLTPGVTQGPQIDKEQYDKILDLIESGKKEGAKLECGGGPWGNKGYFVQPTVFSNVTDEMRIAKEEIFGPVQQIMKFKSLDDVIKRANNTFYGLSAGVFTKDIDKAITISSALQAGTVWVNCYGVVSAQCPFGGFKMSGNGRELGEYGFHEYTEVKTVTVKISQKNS
Numbers without * were called inactive; ? = inconclusive; . = no result shown; [ ] = another dose, or the depositor's remark. The list is not random: actives were taken first. Their share in the collection is about 10%. Unless noted, the call rests on the fitted dose curve; in most records, active means well fitted inhibition curve with a large enough effect (not every such curve was filed as active); inconclusive means small, poorly fitted or top-dose-only effect, or another doubt; inactive means no such curve, though single readings can be large or run the other way. Unless noted, on the % scale 0 is the no-effect control and ±100 the full control effect.

SMILES	LMNA splice mod	KinaseGlo FLuc	HPGD inh	PNC assembly inh	IMPase cell inh	ALDH1A1 inh
CCOC(=O)C1CCN(c2c(NCCCN3CCN(Cc4ccccc4)CC3)c(=O)c2=O)CC1	0%	6%	14µM*	-11	7	-4%
COc1cccc(C(=O)NCC(c2ccc3c(c2)OCO3)N2CCN(C)CC2)c1 (stereo not given)	29%[46 µM]	.	.	.	.	.
CCCCc1c(C)nc2ccccc2c1SCCC#N	-8%	5%	-26%	28	-5	7.1µM*
O=C(NN=C1CCCCCC1)c1cn(-c2ccccc2)nc1-c1ccccc1	-3%	1%	-4%	30	.	3.5µM*
CCC1=Nc2cc(C(=O)N3CCC(C)CC3)ccc2Sc2ccc(C)cc21	.	.	.	.	-5	.
COc1ccc2c(c1)C(=O)[C@@H](OC(=O)NCCc1ccc(OC)c(OC)c1)[C@H](c1ccc(OC)c(Br)c1)O2	.	1%	-13%	.	.	-5%
CSCCC(NC(=O)c1ccccc1)C(=O)NC1CCCC1 (stereo not given)	1%	-1%	-6%	-84*	6	0%
COc1ccc(-n2c3c(cc(C(=O)NNc4ccccc4C)c2=O)C(=O)CC(C)(C)C3)cc1	3%[9.22 µM]	1%	.	.	.	20µM*
COc1ccc(CNC(=O)COC(=O)CCC2CCCCC2)cc1	-7%	.	.	36	-5	5.6µM*
N#Cc1cccc(NC(=O)N2CC3(CCN(C(=O)c4ccco4)CC3)C2)c1	.	-12%	-2%	.	.	9.5µM*
Cc1ccc(C(=O)c2ccc([N+](=O)[O-])cc2)cc1	28%	-2%	-12%	45	-1	-7%
O=S(=O)(NCc1cc(-c2ccccc2)no1)c1ccccc1	-8%[46 µM]	0%	.	.	.	-6%
CC(C)Cc1nnc(NC(=O)Cc2ccccc2[N+](=O)[O-])s1	-6%	-1%	32µM*	?	.	?
COC(=O)c1cc2cc(NS(=O)(=O)c3ccc(C)cc3)ccc2s1	-9%	2%	-15%	-100*	-8	-1%
CCOC(=O)C1(CC2CCCCO2)CCN(C2CCSCC2)CC1 (stereo not given)	.	.	.	.	.	6%
CCCCOc1ccc(C2c3c(oc4ccc(C)cc4c3=O)C(=O)N2CCCN(C)C)cc1OCC (stereo not given)	.	.	.	.	-1	.
C[C@@]1(C(NS(=O)(=O)c2cccc3cccnc23)c2ccc(-c3ccccc3)cc2)C[C@H]1C1CCCCC1 (stereo not given in full)	.	-5%	-6%	.	.	-3%
CC(=O)Nc1ccc(NC(=O)CN2CCN(c3cccc(C(F)(F)F)c3)CC2)cc1	-7%	-8%	-6%	?	7	-7%
CCOC(=O)c1cc(C)n(CCc2ccccc2)c1C	-6%	2%	-11%	-26	4	-13%
Nc1nnc(CCC2CCCCC2)s1	2%	6%	-6%	40	0	-6%
Cc1noc(C)c1S(=O)(=O)N1CCC(C(=O)NC2CCCc3ccccc32)CC1 (stereo not given)	-3%	19%	-3%	12	1	2%
CC(=O)OCC(=O)NCC(=O)c1c[nH]c2ccccc12	2%	1%	16µM*	-100*	.	-4%
Cc1cc(C(=O)N/N=C/c2cccnc2)cs1	-3%	-5%	-5%	-114*	.	3%
O=C(Nc1ccc2c(c1)OCO2)c1ccc(Cl)s1	-5%	?	16µM*	-9	3	?
CC(CNC(=O)c1sc2ncccc2c1-n1cccc1)c1ccccc1 (stereo not given)	11%[46 µM]	.	.	.	.	.
SMILES	LMNA splice mod	KinaseGlo FLuc	HPGD inh	PNC assembly inh	IMPase cell inh	ALDH1A1 inh
CCCn1c(-c2ccc(F)cc2)nc2c(NCCCN3CCOCC3)nc(C)nc21	.	-3%	?	.	.	?
CCCCCc1nc2sc3c(c2c(=O)n1NC(=O)c1ccc([N+](=O)[O-])cc1)CC(C)(C)OC3	?	2%	-10%	?	2	8.9µM*
C=CCNC(=S)N1CCN(Cc2ccccc2)CC1	4%[46 µM]	-2%	.	.	.	14µM*
O=C(CSc1ccc(C(F)(F)F)cc1[N+](=O)[O-])Nc1ccc2ccccc2c1	5%	3%	-7%	9	.	5.6µM*
Cc1ccccc1OC(C)C(=O)NC1CCCC1 (stereo not given)	6%	1%	13µM*	-12	-5	-3%
COc1ccc(/C(N)=N/OC(=O)c2ccco2)cc1	-3%[46 µM]	-26%	.	.	.	0%
COCCNCCCOc1ccc(C(C)(C)c2ccccc2)cc1	13%	-2%	-17%	23	.	?
COc1ccc(CCNC(=O)C23CN(Cc4ccccc4)CC2C(c2ccc([N+](=O)[O-])cc2)=NO3)cc1 (stereo not given)	-4%	3%	-23%	41	8	16µM*
CCOC(=O)C1(C)C=C(Nc2ccc(C)cc2)C(=O)N1c1ccccc1 (stereo not given)	.	.	.	.	0	.
CCC(=O)NC(=S)Nc1ccccc1C(=O)OC	-10%	-3%	-3%	4	.	-5%
Cc1cc(SCC(=O)c2ccc(O)c(O)c2)nc2ccccc12	-9%[46 µM]	-1%	.	.	.	7%
COC(=O)C1=C(C(=O)OC)[C@@H]2N(C)c3ccccc3[C@@]23C[C@@H](C(=O)OC)N(S(=O)(=O)c2ccc([N+](=O)[O-])cc2)C3=N1	-17%[9.22 µM]	-6%[7.66 µM]	-6%	.	.	2%[13.5 µM]
O=S(=O)(c1cnc(Cl)c(Br)c1)N1CCc2ccccc21	.	.	.	.	.	2.8µM*
CCCCC/C=C\C/C=C\C/C=C\CCCCCCC(=O)NCCc1ccc(O)c(O)c1	.	1%	0%	.	.	-7%
Cn1cnnc1SCC(=O)Nc1ccc2nc(SCc3ccccc3Cl)sc2c1	-12%	-3%	-19%	14	12	25µM*
CSC(N)=NCCC[C@@H](N)C(=O)O	.	.	.	.	12	.
CCCCNC(=O)COC(=O)c1cc(Br)ccc1Cl	-7%	0%	?	0	5	7%
Cc1cccc(CSc2nc3[nH]ncc3c(=O)[nH]2)c1	-17%[46 µM]	4%	.	.	.	8.9µM*
Brc1ccc(CSc2nnc(-c3ccco3)o2)cc1	7%	-1%	25µM*	16	.	-6%
C[C@]12CC[C@H]3c4ccc(O)cc4CC[C@@H]3[C@H]1C/C(=N/O)[C@H]2O	.	-4%[7.66 µM]	-3%	.	.	-13%[13.5 µM]
COc1ccccc1-c1noc(CCC(=O)Nc2ccccc2Cl)n1	-15%	-1%	25µM*	?	-10	28µM*
CC1CCCC(NS(=O)(=O)c2ccc3c(c2)OCCO3)C1C (stereo not given)	-15%	0%	-13%	11	3	14µM*
Oc1c(Cl)cc(C(c2cc(Cl)c(O)c(Cl)c2)C(c2cc(Cl)c(O)c(Cl)c2)c2cc(Cl)c(O)c(Cl)c2)cc1Cl	.	-1%[7.66 µM]	-10%	.	.	11%[13.5 µM]
CSc1nc2c(c(=O)[nH]c(=O)n2C)n1C/C=C(\C)Cl	-3%	-1%	?	19	?	25µM*
Cc1cccc(NC(=O)CSc2nnc(-c3ccco3)c(-c3ccco3)n2)c1C	0%[0.0737 µM]	-3%	10µM*	0	3	3.5µM*
CCc1ccc(N2CSC3=C(C#N)C(c4cccs4)CC(=O)N3C2)cc1 (stereo not given)	0%	3%	13µM*	-20	-28	8.9µM*
CC(C)OC(=O)CSc1nnc(-c2cccnc2)n1N	-6%	2%	-12%	18	5	9%

Source: PubChem (National Center for Advancing Translational Sciences (NCATS))
